Giardia kill: kills Giardia lamblia; activity change, % at 7.66 µM, hits read low; Giardia lamblia trophozoite viability; AID 540267; 340,000 tested, 0.15% active; in the data active = activity change below about -80%; inconclusive = between about -30% and that limit;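 note: parasites exposed to compound for two days anaerobically before the ATP read; % is set by controls: 0 for no effect and ±100 for the full control effect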
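Compounds were tested on trophozoites seeded at 100 cells/well and held 48 hrs at 37 deg C anaerobically. An ATP-based luminescent kit measured the remaining live cells.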
HT1080 IDH1KD tx: kills HT-1080 cells with IDH1 knockdown. AID 686971. 360,000 tested, 2% active. HT-1080 IDH1 knockdown viability, ATP luminescence, 48 h. Potency, µM (highest dose often 46.1 µM), for inactives: at the top dose activity, negative = toxicity, most hits filed as cytotoxic;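 note: potency is the fitted concentration of half-maximal effect; 0% = DMSO wells and -100% = cell-free medium wells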
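CellTiter-Glo luminescence after 48 h compound exposure at 37 degrees C of IDH1-knockdown HT-1080 cells in 5% FBS RPMI. %Activity scaled between DMSO wells and cell-free media wells, with curves fitted and assigned curve classes.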
HT1080NT lethal: kills 2HG-producing HT-1080-NT fibrosarcoma cells; Potency, µM (doses to about 46.1 µM), without a hit: top-dose activity, negative = less viability, hits mostly cytotoxic; HT-1080-NT fibrosarcoma viability, CellTiter-Glo ATP luminescence, 48 h; 360,000 tested, 1.6% active; AID 686970;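 note: NT is the 2HG producing partner of a matched IDH1 knockdown line; potency is the fitted concentration of half-maximal effect; 0% = DMSO-treated cells and -100% = media-only wells without cells; nearly all actives have a fitted effect of over 55% in size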
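Toxicity toward the 2HG-producing NT line was scored as %Activity, normalised to DMSO and no-cell wells, from CellTiter-Glo luminescence after 48 hours' treatment.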
TGFb SMAD3 inh: inhibitors of TGF-b signaling; Potency, µM (series often up to 46.1 µM), without a hit: at the highest dose activity, negative = inhibition, most hits filed as inhibitors; HepG2 CAGA-GFP TGF-b/SMAD3 reporter, GFP fluorescence, 18 h; TGF-beta stimulated, 500 pg/mL final; 410,000 tested, 1.2% active; AID 588855; note: potency is the fitted concentration of half-maximal effect; % is set by controls: 0 for no effect and ±100 for the full control effect; nearly all actives have a fitted effect of over 65% in size
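Read-out: total well GFP (ex488/em500-530) summed from mean per-cell fluorescence. Cells: HEPG2 CAGA-GFP, 1% FBS DMEM, 18 h at 37 degrees C with 500 pg/mL final TGF-beta. Unstimulated wells served as the full-inhibition control; stimulated DMSO wells = 0%.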
IL1B secr inh: blocks inflammasome-driven IL-1 beta release. THP-1 LPS/ATP IL-1B secretion, AlphaLISA, 16 h; hits give low values. activity change, % at 57.5 µM. 360,000 tested, 4.7% active. AID 743279; in the data active = activity change below about -50%; inconclusive = mostly about -30% to -49%; note: % is set by controls: 0 for no effect and ±100 for the full control effect
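Secreted IL-1B measured by AlphaLISA bead assay after 16 h compound exposure of THP-1 cells; compounds (final up to 57.5 uM) added 1 h before LPS (250 ng/mL) and ATP (1.25 mM) stimulation; lower signal means less secretion.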
HepG2 viability: kills HepG2 cells in TGF-b inhibitor counter-screen. HepG2 CAGA-GFP viability, ATP luminescence, 18 h. Potency, µM (top dose mostly 46.1 µM), for inactives: top-dose activity change, negative = cytotoxicity, most hits filed as cytotoxic. 410,000 tested, 0.76% active; note: potency is the fitted concentration of half-maximal effect
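CellTiter-Glo luminescence gave cytotoxicity after 18 hours at 37 degrees C. The cells were HepG2 CAGA-GFP in 1% FBS DMEM, stimulated with 500 pg/mL TGF-beta after compound addition. %Activity was normalised to no-cell wells (complete cell-killing) and DMSO (no toxicity), and curves were fitted and classified.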
An asterisk follows results filed as active; i = inactive; ? = inconclusive; · = not tested or not shown; ! = not confirmed by another sample. The list is not random: actives were taken first. Their share in the collection is about 6.5%. Unless noted, calls come from the whole dose curve; as a rule, active = well fitted curve in the direction sought with a large enough effect; inconclusive = small, poorly fitted or top-dose-only effect, or another doubt; inactive = no such curve, though single readings can be large; an effect the other way counts as inactive or inconclusive.

SMILES	Giardia kill	HT1080 IDH1KD tx	HT1080NT lethal	TGFb SMAD3 inh	IL1B secr inh	HepG2 viability
Cc1ccc(-n2nnnc2CNC(=O)c2ccc(Br)o2)cc1C	-13	3%	4%	1%	4	-2%
Cc1ccc(-c2nnc(-c3ccc4ccccc4c3)o2)cc1	?	9.2µM*	?	-1%	-9	-1%
CN(C)CCCN(C(=O)c1ccc(S(=O)(=O)N(C)C)cc1)c1nc2ccc(F)cc2s1	0	4%	-15%	1%	-1	-7%
COCCNc1oc(-c2cccs2)nc1S(=O)(=O)c1ccc(C)cc1	-19	14%	2%	0%	-30	2%
CN(CCOc1ccc(Br)cc1)C(=O)CNC(=O)c1ccc2ccccc2c1	-5	-26%	-9%	12%	-91*	-13%
Cc1cc(N/N=C/c2cccc(F)c2)nc(NCc2ccccc2)n1	-5	16µM*	21µM*	?	-72*	-29%
COc1ccc(-c2cn(-c3ccccc3)c3[n+]2CCS3)cc1	11	13µM*	?	?	-11	-16%
O=C(Oc1ccc(Cl)c2cccnc12)N1CCCCC1	-1	-23%	0%	1%	10	4%
CCN1CCN(C(=O)C(N)Cc2ccccc2)CC1 (stereo not given)	2	5%	-14%	-1%	-11	-2%
CC(C)(C)c1ccc(-c2nc(C#N)c(NCCCn3ccnc3)o2)cc1	9	23µM*	21µM*	?	-95*	-104%
COc1ccc(-n2c(-c3ccccc3)c[n+]3c2CCC3)cc1	-2	-27%	?	5%	?	-2%
CCCCOc1ccc(-c2ncc(C(=O)O)c(C)n2)cc1	-8	4%	7%	14%	19	1%
Cc1ccc(C)c(OCC(O)CN2CCN(CCN3C(=O)c4cccc5cccc(c45)C3=O)CC2)c1 (stereo not given)	-2	?	16µM*	?	-102*	-99%
O=C(Nc1cccc(S(=O)(=O)N2CCCC2)c1)c1ccccc1OC(F)F	2	11%	7%	10%	-9	-18%
CCN(CC)c1nc(OCCNC(=O)Nc2ccccc2)nc(N(CC)CC)n1	2	18µM*	21µM*	?	-63*	-59%
CC(C)c1ccc(-c2csc3nc[nH]c(=O)c23)cc1	?	-9%	-10%	?	18	-15%
Cn1ccnc1SCC(=O)NC1CCCCC1	-21	15%	10%	0%	43	0%
O=C(COC(=O)c1ccco1)NCC1CCCCC1	1	7%	11%	0%	-7	0%
CCn1nc(C)cc1C(=O)Sc1cccc(Cl)c1	-8	?	18µM*	?	-6	-34%
CCOc1cc(/C=N/NC(=O)Cn2nc([N+](=O)[O-])cc2C)cc(Br)c1OCc1ccccc1F	-7	10µM*	?	22%	16	1%
O=S(=O)(c1ccc(N2CCC(c3ccc(Cl)cc3)=N2)cc1)N(CCO)CCO	1	-29%	-21%	?	?	20µM*
Cc1cccc(NC(=O)Nc2cccc(C#N)c2)n1	4	-4%	-11%	?	·	-48%
CCCC(=O)N(Cc1cc(=O)[nH]c2ccccc12)c1ccc(C)cc1C	-17	0%	-1%	12%	34	-26%
Cc1ccc(S(=O)(=O)N2C[C@H]3n4c(=O)ccc(=O)n4C[C@H](OC(=O)NCc4ccco4)[C@@]3(O)C2)cc1	·	-16%	-9%	-6%	-54*	-7%
CC1CCC(NC(=O)c2ccc(CSc3nc4ccncc4n3Cc3ccc(F)cc3)cc2)CC1 (stereo not given)	·	·	·	3.5µM*	·	-30%
SMILES	Giardia kill	HT1080 IDH1KD tx	HT1080NT lethal	TGFb SMAD3 inh	IL1B secr inh	HepG2 viability
COc1ccc(/C=N/NC(=O)c2cccc(Br)c2)cc1CSc1ccccn1	25	7%	5%	-10%	10	15%
COc1cccc(-c2coc3c(C)c4oc(=O)c(CC(=O)O)c(C)c4cc23)c1	-13	9%	0%	-9%	33	-10%
CC1CCCN(CCCNC(=O)c2ccc3c(c2)N(Cc2ccccc2F)C(=O)c2ccccc2S3(=O)=O)C1 (stereo not given)	-11	?	26µM*	?	-65*	11µM*!
CC1CCCN(CCOCCOc2ccc(Cl)cc2Br)C1 (stereo not given)	13	11µM*	22µM*	?	?	-37%
CC(=NNC(=S)N1CC2CCC(CC2)C1)c1ccccn1	·	-17%	-23%	?	41	13µM*
COCCCn1c(O)c(/C=C2\N=C(C#N)C(=Nc3ccc(C)cc3)O2)sc1=S	-8	?	?	?	-82*	-50%
c1ccc2oc(-c3[nH]ncc3CN3CCSCC3)cc2c1	-8	-3%	-3%	0%	-24	-11%
CCc1ccccc1NC(=O)c1ccccc1Sc1ccc([N+](=O)[O-])cc1Cl	-17	?	-9%	-11%	-55*	-38%
Cc1ccc(N=Cc2c(C)[nH]n(-c3nc4ccccc4[nH]3)c2=O)cc1	?	3.3µM*	2.9µM*	-7%	8	0.4µM*
COc1ccc(/C=N/NC(=O)c2cc3c(OC)ccc(OC)c3[nH]2)cc1O	0	0.41µM*	2.3µM*	?	-27	-58%
CC(C)=C1SC(N2CCN(c3ccc(Cl)cc3)CC2)=NC1=O	7	4%	12%	-19%	-60*	4%
O=C(CN1CCN(Cc2ccccc2)CC1)Nc1cccc(S(=O)(=O)N2CCCCCC2)c1	12	?	-26%	?	-69*	-36%
Cc1sc2ccccc2[n+]1CCC[n+]1c(C)sc2ccccc21	·	·	·	11µM*	·	-38%
CN(NC(=O)CN1C(=O)c2ccccc2C1=O)C1=NS(=O)(=O)c2ccccc21	6	14%	17%	0%	6	-12%

Assay outcomes: PubChem, National Center for Advancing Translational Sciences (NCATS)
